# PubChem BioAssay AID2551 (National Center for Advancing Translational Sciences (NCATS), 2010)
# In all, about 310,000 compounds went through this assay and about 17,000 (5.5%) were called active. Not shown: some 11% with an inconclusive outcome. Calls follow the shape of the dose curve; as a rule, active = well fitted inhibition curve with a large enough effect; inconclusive = small, poorly fitted or top-dose-only effect, or effect the other way; inactive = no such curve, though single readings can be large or run the other way. Only a selection was taken, and actives are over-represented in it overall.
# Target: Nuclear receptor ROR-gamma (Mus musculus) (UniProt P51450)
# Sequence (P51450 whole entry, looked up): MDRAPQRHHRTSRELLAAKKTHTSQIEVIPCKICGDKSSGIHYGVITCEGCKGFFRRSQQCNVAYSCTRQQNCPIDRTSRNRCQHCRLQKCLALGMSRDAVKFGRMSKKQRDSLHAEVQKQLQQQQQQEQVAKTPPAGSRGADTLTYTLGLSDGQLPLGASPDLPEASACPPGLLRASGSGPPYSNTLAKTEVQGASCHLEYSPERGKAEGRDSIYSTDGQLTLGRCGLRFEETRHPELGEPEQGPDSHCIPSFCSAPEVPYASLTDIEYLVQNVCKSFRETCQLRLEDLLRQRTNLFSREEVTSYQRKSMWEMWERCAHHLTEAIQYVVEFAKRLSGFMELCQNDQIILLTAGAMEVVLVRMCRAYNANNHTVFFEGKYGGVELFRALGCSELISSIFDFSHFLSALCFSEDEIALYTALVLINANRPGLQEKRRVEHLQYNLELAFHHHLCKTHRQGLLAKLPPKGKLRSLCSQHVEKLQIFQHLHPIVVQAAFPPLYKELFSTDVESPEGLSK
# Assay: qHTS for inhibitors of ROR gamma transcriptional activity; also: nearly all actives have a fitted effect of over 60% in size
# Settings: Drosophila S2 Gal4-RORgamma UAS-luciferase reporter, 20 h; series mostly up to 53.6 µM; activity change, negative = inhibition: at the top concentration
# In short: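 Schneider cells (Drosophila), stable Gal4 DBD–ROR gamma + UAS-luc; 1 hr cmpd preincubation; Cu2+ induction 700 uM final; 20 hr ambient; luminescence.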
# % is scaled to controls: 0 for no effect and ±100 for the full control effect; potency is read from the fitted curve at half-maximal effect.
SMILES,"activity change, negative = inhibition",Potency
Cc1ccc(N(C(=O)CNC(=O)c2ccco2)C(C(=O)NC2CCCC2)c2ccncc2)cc1 (stereo not given),1.7% (inactive),
NC(=O)C1CCN(C(=O)c2ccc3c(=O)n(Cc4cccc(Br)c4)c(=S)[nH]c3c2)CC1,5.31% (inactive),
Cc1ccc(NC(=O)c2cccnc2C(=O)Nc2ccc(C)cc2)cc1,33.9% (inactive),
COc1ccc(S(=O)(=O)Nc2ccccc2C(=O)N2CCCC2)cc1C,17.8% (inactive),
COc1cc(C(=O)NCc2ccncc2)cc(Br)c1OCc1ccccc1,18.5% (inactive),
COc1ccccc1CNC(=O)[C@@H]1CCCN1C(=O)[C@@H]1Cc2ccccc2CN1C(=O)OC(C)(C)C,33.9% (inactive),
Cc1cc(SCc2c(F)cccc2Cl)nc(=O)[nH]1,2.04% (inactive),
CC(C)[C@@H]1COC(c2cccc(C3=N[C@H](C(C)C)CO3)c2)=N1,-41.6% (inactive),
FC(F)(F)c1cccc(N/N=C/c2ccccc2)c1,31.7% (inactive),
Cc1ccc(NC(=O)C2CCCN2C(=O)OCc2ccccc2)cc1C (stereo not given),3.47% (inactive),
CCOc1ccc2nc(NC(=O)CSc3nc4c(c(=O)n(C)c(=O)n4C)n3CC)sc2c1,8.92% (inactive),
CCOC(=O)Cn1c(O)c(N=NC(=O)CNC(=O)Cc2ccccc2)c2ccccc21,-18.1% (inactive),
CCOc1cccc(-c2nn3c(-c4ccccn4)nnc3s2)c1,-2.44% [at 10 µM] (inactive),
COc1ccc(NC(=O)CC2C(=O)NC3CCCCC3N2C(=O)c2ccc(F)cc2)cc1 (stereo not given),8.91% (inactive),
CCN(CC(=O)Nc1cccc(S(N)(=O)=O)c1)Cc1nc2ccccc2c(=O)[nH]1,,2820 nM (active)
Cc1nn(Cc2ccccc2)c(Cl)c1C(=O)OC1CCOC1=O (stereo not given),-0.363% (inactive),
COc1ccc(C(=O)CSc2nnc(-c3ccco3)o2)cc1,-18.6% (inactive),
Cc1ccc(S(=O)(=O)NCC2CCC(C(=O)N3CCOCC3)CC2)cc1 (stereo not given),1.41% (inactive),
CCN(CC(=O)NC(=O)NCc1ccccc1)Cc1nc2ccccc2c(=O)[nH]1,,355 nM (active)
O=C(c1ccco1)N(Cc1nc2ccccc2c(=O)[nH]1)C1CCCC1,,1580 nM (active)
CCN(CC(=O)Nc1ccc(Cl)c(S(=O)(=O)N(C)C)c1)Cc1nc2ccccc2c(=O)[nH]1,,12600 nM (active)
O=C(Nc1cccc(Cl)c1N1CCOCC1)c1cccnc1,-5.72% (inactive),
COc1ccc(-c2nn(-c3ccccc3)cc2/C=C\C(=O)Nc2ccc(C(=O)O)cc2)cc1,-30.2% (inactive),
COc1cccc(NC(=O)CN(C)C(=O)c2ccccc2CCc2ccccc2)c1,30.3% (inactive),
Cc1cc(C)c([N+](=O)[O-])cc1-c1ccc(/C=N/NC(=O)c2nonc2N)o1,,11200 nM (active)
